The source of these data is ChEMBL document CHEMBL1157539, “Thousands of chemical starting points for antimalarial lead identification” (Nature, 2010).

Holding throughout (format): functional
In assay [1] the test system is Plasmodium falciparum. Kind of assay: GSK_TCMDC: Inhibition of Plasmodium falciparum 3D7 in whole red blood cells, using parasite LDH activity as an index of growth. Test compounds present at 2uM.
Assay [2] relates to Plasmodium falciparum. Put plainly: GSK_TCMDC: Inhibition of Plasmodium falciparum Dd2 in whole red blood cells, using parasite LDH activity as an index of growth. Test compounds present at 2uM.
A further assay concerns HepG2. Put plainly: GSK_TCMDC: Percent inhibition of human HepG2 cell line. Test compounds present at 10uM.

In general, Inhibition refers to the percentage by which the read-out fell short of the control. A high value points to a strong effect. On to `COC(=O)CCCCOc1c(OC)cc(Cc2cnc(N)nc2N)cc1OC`, for which the Inhibition came to 93% in the assay on Plasmodium falciparum [1], 0% with Plasmodium falciparum [2] and 0% in the assay on HepG2.
As to `CCCCCCN1CCCN(Cc2ccc(C(=O)Nc3cccc(CC)c3)cc2)CC1.O=C(O)C(F)(F)F`, the Inhibition in the assay with Plasmodium falciparum [1] is listed as 85%; with Plasmodium falciparum [2], 54%; in the assay on HepG2 it was 31%.
For `CNC(=O)COc1ccc(Nc2nnc(-c3ccc(C)c(S(=O)(=O)NCC4CCCO4)c3)c3ccccc23)cc1` (configuration not stated), in that order: 90%, 68% and 0%.
For `CC(C)C[C@H](NC(=O)c1ccc(OCCN2CCOCC2)cc1)C(=O)NC(/C=N/N1CCCC1=O)C(C)C` (some centres not stated), in that order: 90%, 81% and 3%.
For `CC(C)C1c2ccc(O)cc2CC2C(=O)N(C3CCCCC3)C(=O)N21` (configuration not stated), in that order: 95%, 88% and 2%.
Turning to `Cc1cc(-c2cccc(CNC3CCN(C)CC3)c2)ccc1S(=O)(=O)NCCN1CCCC1.O=C(O)C(F)(F)F`, the figures for the Inhibition in the assay on Plasmodium falciparum [1], in the assay on Plasmodium falciparum [2] and in the assay with HepG2 were 100%, 0% and 18%, respectively.
As for `CN1CCCN(Cc2cccc(-c3ccc(NC(=O)c4ccc(Cl)cc4)cc3)c2)CC1.O=C(O)C(F)(F)F`, the Inhibition in the assay on Plasmodium falciparum [1] is 97%; with Plasmodium falciparum [2] it was 35%; in the assay with HepG2, 31%.
In the same order, the values of `Cl.Oc1c(Cl)cc(-c2ccccc2)cc1CNC1CCCCC1` are 97%, 95% and 5%.
For `CCCn1c(Sc2ccc(C#N)c([N+](=O)[O-])c2)nnc1-c1ccc(N(C)C)cc1`, in that order: 97%, 98% and 18%.
